Drawing on PubChem BioAssay (Tox21), this text covers Potency for 8 molecules.

The structures appear in SMILES notation. Results filed as inconclusive are left out. Active and inactive are the calls of the source. Unless noted, calls come from the whole dose curve.

Test [1] can be described thus: Nuclear factor erythroid 2-related factor 2/antioxidant responsive element (Nrf2/ARE) small molecule agonists: qHTS cell viability counter screen in human keratinocytes (AID 1919968; active = well fitted curve in the direction sought with a large enough effect in the repeat runs; an effect the other way counts as inactive or inconclusive; note: nearly all actives have a fitted effect of over 55% in size). In short, it runs like this: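 Cytotoxicity was multiplexed with the Nrf2/ARE luciferase assay in the same wells. Stably transfected HaCaT keratinocytes were treated with test compounds for 23 h at 37 C. Cell viability was then measured by CellTiter-Fluor fluorescence.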

Test [2] in a line: Nuclear factor erythroid 2-related factor 2/antioxidant responsive element (Nrf2/ARE) small molecule agonists: luciferase reporter gene qHTS assay in human keratinocytes (AID 1919969). Note: nearly all actives have a fitted effect of over 35% in size. Note: potency is the fitted concentration of half-maximal effect.
The target in test [3] is KiSS-1 receptor (Homo sapiens) (UniProt Q969F8). The experiment in a line: Human kisspeptin (KISS1R) small molecule agonists, calcium flux assay in KISS1R-HEK293 cells (AID 1920064; active = well fitted curve in the direction sought with a large enough effect in the repeat runs; an effect the other way counts as inactive or inconclusive). The procedure, abridged: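 Agonist activity is monitored as intracellular calcium rise in engineered HEK293 cells carrying human KISS1R. Cells are dye-loaded for 1 h at 37 C before compound addition, and fluorescence is recorded for 3 min.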
KiSS-1 receptor (Homo sapiens), sequence (Q969F8 whole entry, looked up): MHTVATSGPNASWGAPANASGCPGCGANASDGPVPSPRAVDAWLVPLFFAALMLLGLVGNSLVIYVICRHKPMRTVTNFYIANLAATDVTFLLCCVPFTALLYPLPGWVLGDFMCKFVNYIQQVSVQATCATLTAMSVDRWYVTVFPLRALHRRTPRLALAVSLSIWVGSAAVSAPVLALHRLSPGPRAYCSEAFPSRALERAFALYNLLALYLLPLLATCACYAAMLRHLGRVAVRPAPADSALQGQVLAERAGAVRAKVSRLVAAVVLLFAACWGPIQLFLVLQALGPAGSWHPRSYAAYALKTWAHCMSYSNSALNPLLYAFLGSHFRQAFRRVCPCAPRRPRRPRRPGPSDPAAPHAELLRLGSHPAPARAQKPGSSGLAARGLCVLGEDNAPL

A short description of test [4]: G protein-coupled receptor (GPCR) small molecule agonists, calcium flux assay: HEK293 wild type cell line counter screen (AID 1920065). The procedure, abridged: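 Seed cells, incubate 18 h (37 C, 5% CO2); add calcium dye, 1 h at 37 C; pin-transfer compounds, ATP control or DMSO; read fluorescence 480/540 nm each second for 3 min.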
Test [5] in a line: p53 small molecule agonists, cell-based qHTS assay with human liver microsomes: qHTS cell viability counter screen (AID 1963579). Note: nearly all actives have a fitted effect of over 45% in size. The procedure, abridged:
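Metabolic activation used human liver microsomes and NADPH, both 0.5 mg/mL final, over 16 hours at 37 C on p53RE-bla cells (4,000/well). Cytotoxicity measured by CellTiter-Glo luminescence, 30 min at room temperature.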

Test [6] is described as follows: p53 small molecule agonists, cell-based qHTS assay with rat liver microsomes: qHTS cell viability counter screen (AID 1963580). Note: nearly all actives have a fitted effect of over 45% in size. In short, it runs like this: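 After the beta-lactamase ratio was read, CellTiter-Glo was added to the same wells and luminescence measured at 30 min; cells had been treated 16 h at 37 C with compounds, rat liver microsomes and NADPH (0.5 mg/mL final each).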

Test [7] is described as follows: p53 small molecule agonists, cell-based qHTS assay: qHTS cell viability counter screen (AID 1963581). Note: nearly all actives have a fitted effect of over 45% in size. In short, it runs like this:
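Viability was counter-screened in parallel with the p53 agonist reporter by measuring intracellular ATP luminescence in the same HCT-116 p53RE-bla wells after 16 h compound treatment at 37 C.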

A short description of test [8]: p53 small molecule agonists, cell-based qHTS assay (AID 1963582; active = well fitted activation curve with a large enough effect in the signal ratio in the repeat runs, not every such curve was filed as active; the % refers to the signal ratio). In short, it runs like this: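 Cells carrying a p53-responsive bla reporter are treated with test compounds for 16 h at 37 C; beta-lactamase activity is then detected with LiveBLAzer B/G FRET substrate after 2 h at room temperature.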
In test [9] the target is 5-hydroxytryptamine receptor 2A (Homo sapiens) (UniProt P28223). The experiment in a line: 5-hydroxytryptamine receptor 2A (HTR2A) small molecule antagonists, cell-based qHTS assay (AID 1963586). Note: nearly all actives have a fitted effect of over 45% in size. The procedure, abridged:
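CHO cells stably expressing human HTR2A were plated for 18 h at 37 C, then loaded with calcium dye for 1 h. Compounds were preincubated 5 min at room temperature before DOI (4 nM solution) was added. Kinetic fluorescence was read for 3 min.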

The target is the same in test [10]. The experiment in a line: 5-hydroxytryptamine receptor 2A (HTR2A) small molecule agonists, cell-based qHTS assay (AID 1963587). Note: nearly all actives have a fitted effect of over 30% in size. Note: potency is the fitted concentration of half-maximal effect. The procedure, abridged: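 CHO cells stably expressing human HTR2A, plated 18 h, loaded with calcium dye 1 h at 37 C. Agonist mode: compounds added and intracellular calcium fluorescence recorded kinetically for 2 min at 1 sec intervals.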

In test [11] the target is Muscarinic acetylcholine receptor M1 (Homo sapiens) (UniProt P11229). The experiment in a line: Cholinergic receptor muscarinic 1 (CHRM1) small molecule antagonists, cell-based qHTS assay (AID 1963588). Note: nearly all actives have a fitted effect of over 40% in size. In short, it runs like this:
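Compounds were tested at 15 concentrations in three independent runs. Dye-loaded CHRM1-CHO cells were exposed 5 min at room temperature before stimulation by acetylcholine added at 50nM. Intracellular calcium was read kinetically on FDSS for 3 min.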

Test [12] shares this target. The experiment in a line: Cholinergic receptor muscarinic 1 (CHRM1) small molecule agonists, cell-based qHTS assay (AID 1963589). Note: nearly all actives have a fitted effect of over 35% in size. In short, it runs like this:
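Cells were plated and incubated 18 h at 37 C/5% CO2, loaded with calcium dye for 1 h at 37 C, then treated with compounds in DMSO. Fluorescence was recorded kinetically at 1 sec intervals.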

Test [13] addresses Beta-2 adrenergic receptor (Homo sapiens) (UniProt P07550). The experiment in a line: Adrenergic beta2 receptor (ADRB2) small molecule antagonists, cell-based qHTS assay (AID 1963592). Note: series mostly up to about 92 µM; nearly all actives have a fitted effect of over 50% in size. The procedure, abridged: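 Assay format: CHO-ADRB2 cells, 18-20hr seeding at 37C/5% CO2, then compound plus 1nM isoproterenol agonist mix for 0.5hr RT. Homogeneous time-resolved fluorescence cAMP detection after 1hr, expressed as 665/615 nm ratio.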

The target is the same in test [14]. The experiment in a line: Adrenergic beta2 receptor (ADRB2) small molecule agonists, cell-based qHTS assay (AID 1963593).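 Note: CHO cells stably overexpressing human ADRB2.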 The procedure, abridged:
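CHO cells stably over-expressing ADRB2 were plated overnight at 37C, then dosed with compounds plus a stimulation mix containing 100uM IBMX and 25uM Ro-20-1724 for 0.5hr at room temperature. cAMP was measured by HTRF competition, 1hr.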

Test [15] deals with D(2) dopamine receptor (Homo sapiens) (UniProt P14416). The experiment in a line: Dopamine D2 receptor (DRD2) small molecule agonists, cell-based qHTS assay (AID 1963594). Note: nearly all actives have a fitted effect of over 35% in size. In short, it runs like this:
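HEK293 cells stably expressing human DRD2, pre-treated with PDE inhibitor Ro20-1724 (0.1 mM final) and compound 10 min at room temperature, then stimulated with NKH477 (200nM […]) for 30 min. cAMP read by HTRF (665/620 nm).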

For test [16] the target is unchanged. The experiment in a line: Dopamine D2 receptor (DRD2) small molecule antagonists, cell-based qHTS assay (AID 1963595; active = well fitted inhibition curve with a large enough effect in the signal ratio in the repeat runs, with a control signal flat; the % refers to the signal ratio). The procedure, abridged: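 HTRF cAMP read-out at 665 and 620 nm emission (340 nm excitation). Antagonist mode: compounds were tested against 12 nM quinpirole in DRD2-HEK293 cells, with 200 nM NKH477 raising cAMP and 0.1 mM Ro20-1724 blocking its breakdown.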

Test [17] can be described thus: cAMP Responsive Elements (CRE) small molecule agonists, cell-based qHTS assay (AID 1963590). In short, it runs like this: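 Cells carrying a CRE-driven beta-lactamase reporter (HEK 293T) are seeded, incubated overnight (18 h), and treated with test compounds for 3 h at 37 C; reporter activity is then detected with a FRET substrate after 2 h at room temperature.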

Test [18] in a line: p53 small molecule agonists, cell-based qHTS assay with rat liver microsomes (AID 1963578). In short, it runs like this:
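Metabolic activation by rat liver microsomes and NADPH, each 0.5 mg/mL final, added right after compounds to p53RE-bla reporter cells (4,000/well, plated 5 h earlier). 16 h at 37 C, then LiveBLAzer substrate for 2 h at room temperature in the dark; fluorescence read-out.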

The nature of test [19]: cAMP Responsive Elements (CRE) small molecule antagonists, cell-based qHTS assay (AID 1963591; active = well fitted inhibition curve with a large enough effect in the signal ratio in the repeat runs, not every such curve was filed as active; the % refers to the signal ratio). The procedure, abridged:
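Cells (CRE-bla HEK 293T, DMEM with 10% dialyzed FBS and 25 mM HEPES) are seeded and incubated 18 h. Compounds are added with NKH477 agonist at 0.25 uM final for 3 h, then FRET substrate for 2 h.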

The nature of test [20]: p53 small molecule agonists, cell-based qHTS assay with human liver microsomes (AID 1963577).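 Note: p53 response element beta-lactamase reporter cells with liver microsomes plus NADPH.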 The procedure, abridged:
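With metabolic activation: human liver microsomes (0.5 mg/mL final) plus NADPH (0.5 mg/mL final) added alongside compounds to p53RE-bla cells; 16 h 37 C exposure; beta-lactamase read by LiveBLAzer fluorescence.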

Muscarinic acetylcholine receptor M1 (Homo sapiens), sequence (P11229 whole entry, looked up): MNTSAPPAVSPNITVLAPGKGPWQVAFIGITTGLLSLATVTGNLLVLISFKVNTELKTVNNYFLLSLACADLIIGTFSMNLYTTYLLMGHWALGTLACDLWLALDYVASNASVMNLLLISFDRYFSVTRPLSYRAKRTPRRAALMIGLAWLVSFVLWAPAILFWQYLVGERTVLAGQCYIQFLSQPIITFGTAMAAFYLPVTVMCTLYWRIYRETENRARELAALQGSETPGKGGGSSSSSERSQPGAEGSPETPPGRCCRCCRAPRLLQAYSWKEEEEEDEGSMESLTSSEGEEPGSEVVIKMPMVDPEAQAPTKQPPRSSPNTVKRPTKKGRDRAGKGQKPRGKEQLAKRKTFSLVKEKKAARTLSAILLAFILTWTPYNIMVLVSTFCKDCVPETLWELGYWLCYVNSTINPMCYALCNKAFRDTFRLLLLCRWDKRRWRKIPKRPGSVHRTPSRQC
5-hydroxytryptamine receptor 2A (Homo sapiens), sequence (P28223 whole entry, looked up): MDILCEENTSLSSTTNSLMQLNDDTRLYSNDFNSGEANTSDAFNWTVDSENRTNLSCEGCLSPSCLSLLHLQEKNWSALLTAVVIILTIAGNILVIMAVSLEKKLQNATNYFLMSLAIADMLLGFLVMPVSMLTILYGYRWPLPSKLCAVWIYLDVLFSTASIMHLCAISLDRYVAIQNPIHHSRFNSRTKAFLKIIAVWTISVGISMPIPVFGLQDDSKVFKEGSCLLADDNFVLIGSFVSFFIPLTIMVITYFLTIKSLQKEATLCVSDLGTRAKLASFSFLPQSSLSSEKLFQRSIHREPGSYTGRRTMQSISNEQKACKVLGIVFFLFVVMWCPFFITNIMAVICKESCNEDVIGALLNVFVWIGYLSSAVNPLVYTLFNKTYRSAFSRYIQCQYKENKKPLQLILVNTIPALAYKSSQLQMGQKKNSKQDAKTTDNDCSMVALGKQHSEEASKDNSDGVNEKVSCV
Beta-2 adrenergic receptor (Homo sapiens), sequence (P07550 whole entry, looked up): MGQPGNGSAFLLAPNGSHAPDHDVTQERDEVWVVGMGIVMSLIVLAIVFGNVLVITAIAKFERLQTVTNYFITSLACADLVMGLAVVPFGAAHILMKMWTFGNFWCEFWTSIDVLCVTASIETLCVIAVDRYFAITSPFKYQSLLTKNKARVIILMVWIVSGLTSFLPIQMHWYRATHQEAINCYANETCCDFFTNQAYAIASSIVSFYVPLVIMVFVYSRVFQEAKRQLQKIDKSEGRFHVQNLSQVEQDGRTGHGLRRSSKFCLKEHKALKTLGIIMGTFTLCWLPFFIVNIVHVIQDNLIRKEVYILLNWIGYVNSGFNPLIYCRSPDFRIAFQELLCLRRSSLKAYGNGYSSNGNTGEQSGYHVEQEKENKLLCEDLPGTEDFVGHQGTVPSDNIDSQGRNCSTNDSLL
D(2) dopamine receptor (Homo sapiens), sequence (P14416 whole entry, looked up): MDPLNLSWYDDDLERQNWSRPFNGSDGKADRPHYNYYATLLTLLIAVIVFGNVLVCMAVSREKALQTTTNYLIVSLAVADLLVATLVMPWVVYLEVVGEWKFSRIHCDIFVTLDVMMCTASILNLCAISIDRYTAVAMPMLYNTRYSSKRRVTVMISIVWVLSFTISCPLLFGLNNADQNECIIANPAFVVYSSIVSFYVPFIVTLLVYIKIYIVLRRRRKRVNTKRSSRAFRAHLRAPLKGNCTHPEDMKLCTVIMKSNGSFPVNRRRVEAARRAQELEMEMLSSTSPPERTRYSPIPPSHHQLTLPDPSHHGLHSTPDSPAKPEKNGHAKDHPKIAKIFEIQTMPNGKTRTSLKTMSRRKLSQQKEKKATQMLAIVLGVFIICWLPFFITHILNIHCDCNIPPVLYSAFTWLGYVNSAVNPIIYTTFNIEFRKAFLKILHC

Consider `CC(C)c1ccccc1C(C)C`, for which the Potency entry in [1], in [2], in [3], in test [4], in test [5] and in test [6] was “inactive” throughout. Also, the Potency result in test [7], in [8], in test [9], in [10], in test [11] and in test [12] was “inactive” each time. Besides, the Potency result in [13], in test [14], in test [15] and in test [16] was “inactive” in each case.

`CCCCOC(=O)CCCCC(=O)OCCCC`: the Potency result in [1], in test [2], in test [3], in test [4], in test [5] and in test [6] was “inactive” throughout. Further, the Potency result in test [7], in [9], in test [10], in test [11], in test [12] and in test [17] was “inactive” throughout. Also, the Potency result in test [13], in [14], in test [15] and in test [16] was “inactive” in each case.

`CCC(=O)OCCC(C)CCC=C(C)C` (stereo not drawn): the Potency entry in [1], in test [2], in [3], in [4], in test [18] and in [5] was “inactive” throughout. For the same molecule, the Potency entry in [6], in test [7], in [8], in [9], in [10] and in test [11] was “inactive” in each case. The Potency result in test [12], in [17], in test [19], in test [13], in test [15] and in test [16] was “inactive” throughout.

With `CC(C)N1C(=O)c2ccccc2C1=O`, the Potency entry in test [1], in [2], in test [3], in test [4], in test [18] and in test [5] was “inactive” each time. Besides, the Potency entry in test [7], in test [8], in test [9], in test [10], in test [11] and in test [12] was “inactive” each time. The Potency result in [17], in [13], in test [14], in test [15] and in test [16] was “inactive” in each case.

In the case of `CC(C)CC(C)(C)C`, the Potency result in [1], in test [2], in [3], in test [4], in test [5] and in test [6] was “inactive” in each case. Besides, the Potency result in test [7], in [9], in test [10], in test [11], in test [12] and in [13] was “inactive” in each case. The Potency result in [15] and in test [16] was “inactive” throughout.

For the molecule `CC(C)c1ccc(O)c(C(C)C)c1`, the Potency entry in [1], in test [3], in [4], in test [20], in [6] and in [7] was “inactive” each time. Besides, the Potency entry in test [11], in test [12], in test [13], in test [15] and in test [16] was “inactive” throughout. Besides, the Potency in test [2] was 68.6 µM (active).

With `CN1C[C@H]2c3ccccc3Oc3ccc(Cl)cc3[C@@H]2C1`, the Potency result in [1], in [2], in test [3], in test [4], in test [18] and in [5] was “inactive” each time. In addition, the Potency entry in test [6], in test [7], in test [9], in [12], in test [17] and in test [19] was “inactive” each time. Further, in test [15], the Potency result is “inactive”. Further, in test [10], the Potency is 23.9 µM (active).

With `O=C(O)c1ccc(O)c(O)c1`, the Potency entry in test [1], in test [2], in [3], in test [4], in test [5] and in test [6] was “inactive” each time. Moreover, the Potency result in test [7], in [9], in test [10], in test [11], in [12] and in test [17] was “inactive” in each case. Further, the Potency result in test [19], in test [13], in test [15] and in test [16] was “inactive” in each case.
